From PubChem BioAssay (NCATS)
Inconclusive results are not listed. Active and inactive are the calls of the source. The call rests on the fitted dose curve; in most records, active means well fitted curve in the direction sought with a large enough effect; inconclusive means small, poorly fitted or top-dose-only effect, or another doubt; inactive means no such curve, though single readings can be large; an effect the other way counts as inactive or inconclusive.

How the values were obtained:
[1] = molecular target: Cellular tumor antigen p53 (Homo sapiens) (UniProt P04637); assay: Primary qHTS for small molecule compounds that upregulate eGFP-tagged delta133p53alpha (in N-terminal) cells. (AID 2060322); conditions: NCI-H358 eGFP-delta133p53alpha fluorescence, 24 h; activation: stronger effect = higher value;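 further: series mostly up to about 56 µM; 0% = DMSO vehicle and 100% = reference activator; nearly all actives have a fitted effect of over 75% in size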
Procedure, shortened: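 NCI-H358 cells pre-induced 24 h with 10 ng/ml doxycycline to express N-terminal eGFP-delta133p53alpha, then dosed 24 h at 37C without doxycycline; fixed, Hoechst-stained, GFP intensity by laser scanning cytometry, normalized to DMSO (0%) and 57.5 uM 5-azacytidine (100%).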

[2] = molecular target: Aldehyde dehydrogenase, mitochondrial (Homo sapiens) (UniProt P05091); assay: qHTS for Inhibitors of the Aldehyde Dehydrogenase Family (ALDH2) Primary screen (AID 2061308);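 further: plate controls were vehicle for no effect and reference inhibitor for full effect; nearly all actives have a fitted effect of over 55% in size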
[3] = molecular target: Retinaldehyde dehydrogenase 3 (Homo sapiens) (UniProt P47895); assay: qHTS for Inhibitors of the Aldehyde Dehydrogenase Family (ALDH1A3) Primary screen (AID 2061315);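 further: plate controls were DMSO vehicle for no effect and reference inhibitor for full effect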

Sequence of Cellular tumor antigen p53 (Homo sapiens) (P04637 whole entry, looked up): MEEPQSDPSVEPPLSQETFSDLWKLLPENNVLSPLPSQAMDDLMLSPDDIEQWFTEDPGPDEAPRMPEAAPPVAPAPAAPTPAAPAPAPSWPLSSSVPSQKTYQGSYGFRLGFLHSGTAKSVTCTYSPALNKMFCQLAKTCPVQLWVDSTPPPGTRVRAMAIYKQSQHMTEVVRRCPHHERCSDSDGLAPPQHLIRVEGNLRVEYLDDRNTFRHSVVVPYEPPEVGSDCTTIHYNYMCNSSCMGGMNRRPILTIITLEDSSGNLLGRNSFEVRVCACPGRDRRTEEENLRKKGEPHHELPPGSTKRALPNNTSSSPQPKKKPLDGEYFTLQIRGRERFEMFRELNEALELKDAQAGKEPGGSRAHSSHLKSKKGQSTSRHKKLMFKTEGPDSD

C=CC/C=C\C/C=C\CCCCCCCc1cccc(O)c1C(=O)O
inactive: activation [1] 8.04% | Potency [2] | Potency [3]

COc1cc2oc(-c3ccc(O)cc3O)cc2c(OC)c1CC=C(C)C
inactive: activation [1] 9.82% | Potency [2] | Potency [3]

COc1cc(O)cc2c1C(=O)OC(C)C2 (stereo not drawn)
inactive: activation [1] -13% | Potency [2] | Potency [3]

COCCOCCOc1ccc(C2=N[C@@](C)(C(=O)O)CS2)c(O)c1
inactive: activation [1] 1.67% | Potency [2] | Potency [3]

C/C(=C\CCC(C)(O)c1ccc(C)cc1)C(=O)O (stereo not drawn)
inactive: activation [1] -12.2% | Potency [2] | Potency [3]

COc1cc(C2Oc3c(OC)cc(CCCO)cc3C2CO)ccc1O[C@H]1O[C@H](C)[C@@H](O)[C@H](O)[C@@H]1O (stereo partly drawn)
inactive: activation [1] -13.7% | Potency [2] | Potency [3]

COc1cc(/C=C2\CCCN([C@@H](C)c3ccc(F)cc3)C2=O)ccc1-n1cnc(C)c1
inactive: activation [1] -22.3% | Potency [2] | Potency [3]

COC(=O)c1cc(OC)cc(OC)c1C(=O)c1c(OC)cc2c(c1O)C1CCCC(C)(O2)O1 (stereo not drawn)
inactive: activation [1] 14.5% | Potency [2] | Potency [3]

OC[C@H]1O[C@@H](Oc2ccc3c(c2)OC[C@H]2c4cc5c(cc4O[C@@H]32)OCO5)[C@H](O)[C@@H](O)[C@@H]1O
inactive: activation [1] -13.7% | Potency [2] | Potency [3]

CC(=O)c1ccc(O[C@@H]2OC[C@@H](O)[C@H](O)[C@H]2O[C@]2(CO)O[C@H](CO)[C@@H](O)[C@@H]2O)c(O)c1
inactive: activation [1] -9.92% | Potency [2] | Potency [3]

CC1=CC(=O)C2(OC3OC(C)C(O)C(OC(=O)/C=C/c4ccccc4)C3O)C=COC(OC3OC(CO)C(O)C(O)C3O)C12 (stereo not drawn)
inactive: activation [1] -13.7% | Potency [2] | Potency [3]
